Compound activity from PubChem.
FEN1 inhibitor: qHTS Assay for the Inhibitors of Human Flap endonuclease 1 (FEN1); Recombinant FEN1 flap cleavage, fluorescence, 15 min; P39748; 0.35% of 390,000 active; Potency, µM (titrated, usually from 114 µM), inactives show at the top dose activity change, negative = inhibition, usual class: inhibitors; also: potency is read from the fitted curve at half-maximal effect; % is scaled to controls: 0 for no effect and ±100 for the full control effect; nearly all actives have a fitted effect of over 65% in size
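Reaction started by adding substrate (50 nM final) to 10 nM enzyme after 15 min room-temperature compound preincubation. Reads at 0 and 15 min, with data normalized and fitted to a four-parameter Hill equation.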
TCR activator: Activators of T cell receptors: qHTS campaign. primary human leukocytes, anti-CD3, IL-2 HTRF, 48 h. Potency, µM (doses to about 9.22 µM), for inactives: at the top dose activation of IL-2 secretion, most hits filed as activators. 330,000 tested, under 10 active; also: % of control where 0% means no effect
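Readout: HTRF IL-2, Eu-cryptate/d2 antibody pair, 320nm excitation, 665nm emission. Stimulus: a-CD3 beads, no co-stimulation. Cells: primary human leukocytes. Exposure: 48 hr with compound.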
PLK1 PBD block: qHTS for Inhibitors of PLK1-PDB (polo-like kinase 1 - polo-box domain): Primary Screen. Potency, µM, for inactives: max response, negative = inhibition, usual class: inhibitors. Serine/threonine-protein kinase PLK1 (Homo sapiens), P53350. 2.8% of 360,000 active. Plk1 PBD binding of FITC phosphopeptide, fluorescence polarization; also: potency is read from the fitted curve at half-maximal effect; series mostly up to about 57 µM; % is scaled to controls: 0 for no effect and ±100 for the full control effect; nearly all actives have a fitted effect of over 65% in size
WRN helicase inh: qHTS for Inhibitors of WRN Helicase; Potency, µM (highest dose often 114 µM), without a hit: at the highest dose activity change, negative = inhibition, usual class: inhibitors; AID 651768, 2012; 0.46% of 360,000 active; Bifunctional 3'-5' exonuclease/ATP-dependent helicase WRN (Homo sapiens), Q14191; WRN helicase unwinding, fluorescent forked duplex, kinetic; also: potency is read from the fitted curve at half-maximal effect; % is scaled to controls: 0 for no effect and ±100 for the full control effect; nearly all actives have a fitted effect of over 55% in size
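Kinetic fluorescence helicase assay: unwinding of a quenched forked DNA duplex (100 nM final) with 2 mM ATP final raises red fluorescence (525/598 nm). Compounds sat 15 min at room temperature with 20 nM WRN beforehand.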
PI5P4Ka inh: qHTS for Inhibitors of phosphatidylinositol 5-phosphate 4-kinase (PI5P4K); max response, %; 1.2% of 330,000 active; AID 652105, 2013; PI5P4Kalpha enzyme, ADP-Glo luminescence, 60 min; stronger effect = lower value; active = max response of -50% or lower; inconclusive = between -30% and -50%; inactive = -30% or higher; also: value at the top dose of about 77 µM; % is scaled to controls: 0 for no effect and ±100 for the full control effect
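Controls without substrate or without enzyme flank wells where PI5P4Kalpha converts substrate using 5 microM ATP (final). Incubation lasts 60 minutes at room temperature; ADP formed is read by ADP-Glo luminescence.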
VDR inhibitor: Inhibitors of the vitamin D receptor (VDR): qHTS | VDR-SRC2-3 peptide fluorescence polarization, 2 h | 0.93% of 400,000 active | Potency, µM, for the others: max response, negative = inhibition, usual class: inhibitors | Vitamin D3 receptor (Homo sapiens), P11473; also: potency is read from the fitted curve at half-maximal effect; % is scaled to controls: 0 for no effect and ±100 for the full control effect
Target sequence (P11473 whole entry, looked up): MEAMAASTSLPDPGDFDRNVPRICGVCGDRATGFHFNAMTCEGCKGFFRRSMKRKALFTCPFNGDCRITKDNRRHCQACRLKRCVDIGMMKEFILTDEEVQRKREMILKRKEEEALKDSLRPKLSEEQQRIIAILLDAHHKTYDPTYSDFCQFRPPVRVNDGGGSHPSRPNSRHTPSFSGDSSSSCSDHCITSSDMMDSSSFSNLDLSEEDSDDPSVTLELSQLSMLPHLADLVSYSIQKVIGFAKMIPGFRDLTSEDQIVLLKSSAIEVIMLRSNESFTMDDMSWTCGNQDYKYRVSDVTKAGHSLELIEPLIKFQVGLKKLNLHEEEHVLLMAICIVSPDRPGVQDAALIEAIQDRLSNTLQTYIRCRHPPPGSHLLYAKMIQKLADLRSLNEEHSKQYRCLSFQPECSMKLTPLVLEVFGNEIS
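Compounds are added to VDR with labelled SRC2-3 coactivator peptide and held 2 h at room temperature. Inhibition of the VDR–peptide interaction is then read as a change in fluorescence polarization.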
Starred values were filed as active, the others as inactive; ? = inconclusive; . = no result given; [ ] = dose if it differs, or a comment. In the library only some 3.7% were active in any assay of this set; here they are far more common. Unless noted, calls follow the shape of the dose curve; as a rule, active = well fitted curve in the direction sought with a large enough effect; inconclusive = small, poorly fitted or top-dose-only effect, or another doubt; inactive = no such curve, though single readings can be large; an effect the other way counts as inactive or inconclusive.

SMILES	FEN1 inhibitor	TCR activator	PLK1 PBD block	WRN helicase inh	PI5P4Ka inh	VDR inhibitor
O=C(CCNS(=O)(=O)c1ccc2c(c1)CCN2C(=O)C1CC1)N1CCN(c2cccc(C(F)(F)F)c2)CC1	1%	.	.	.	.	8%
CN(Cc1ccccc1)C(=O)C1CCN(S(=O)(=O)c2cccc3nsnc23)CC1	8%	5%	3.4µM*	-10%	2	?
COc1ccccc1N1CCN(C(=O)COc2cc(C)ccc2C)CC1	-5%	4%[46.1 µM]	21µM*	-20%	-10	40µM*
O=C(OCC(=O)N1CCCC1)c1ccc(Cl)c([N+](=O)[O-])c1	13%	-3%	-8%	12%	0	0%
CCOC(=O)c1c(-c2ccc3ccccc3c2)csc1NC(=O)CCCC(=O)O	-2%	-3%	24µM*	-1%	-2	-24%
CC(C)CNC(=O)C1Nc2ccccc2C2C=CCC12 (centres undefined)	-20%	-7%	?	5%	?	?
CCCOc1ccc(Br)cc1CSC(=N)N	-5%	-6%[46.1 µM]	30µM*	0%	1	-7%
NC(=S)N/N=C/c1cn(-c2ccccc2)nc1-c1cccnc1	?	7%	3.4µM*	-5%	-54*	28µM*
Cn1c(=O)c2c(SCC(=O)NCc3ccc(F)cc3)nc(-c3ccccc3Cl)nc2n(C)c1=O	-10%	.	.	.	.	4%
Cc1ccc(SCc2c(C(=O)N/N=C/c3ccc(C)o3)nnn2-c2nonc2N)cc1	.	.	-12%	-3%	-55*	.
COc1ccc(N2CCN(c3ncnc4c3[nH]c3ccccc34)CC2)cc1	-10%	0%	2%	-3%	0	8%
COc1ccccc1S(=O)(=O)Cc1ccc(C(=O)N2CCN(c3cc(Cl)ccc3C)CC2)o1	-25%	.	.	.	.	-11%
Cn1c(=O)c(NC2CCCCC2)c2c3c(cccc31)C(=O)c1ccccc1-2	-18%	4%	?	0%	13	0%
O=c1c(Cl)c(N2CCCCC2)cnn1-c1nc2ccccc2[nH]1	2%	6%	-1%	-2%	-7	-3%
COc1ccc(CNC(=O)c2ccc(NC(=O)N3CCCCc4ccccc43)cc2)c(OC)c1	-7%	.	.	.	.	-1%
Cc1cc(C)c(NC(=O)COC(=O)c2ccc([N+](=O)[O-])s2)c(C)c1	1%	6%[46.1 µM]	-9%	6%	-12	8%
O=C(CCN1C(=O)c2ccccc2C1=O)Nc1ccc(S(=O)(=O)N2CCOCC2)cc1	4%	3%	24µM*	-2%	.	?
O=C(O)c1cc([N+](=O)[O-])ccc1NCc1ccccc1Cl	-2%	8%	24µM*	-23%	-1	-27%
Fc1ccc(N2CCN(C(c3cccs3)c3nnnn3CCc3ccccc3)CC2)cc1 (centres undefined)	-1%	0%[46.1 µM]	24µM*	1%	6	-5%
Cc1ccc(NC(=O)c2c(C)oc3ccc(O)c(CN(C)Cc4ccccc4)c23)c(C)c1	-13%	.	.	.	.	10%
O=C1/C(=C\c2ccco2)SC(=S)N1c1ccc(O)cc1	-7%	0%[46.1 µM]	-9%	-8%	-11	-4%
Cc1nc(N)sc1-c1csc(Nc2cccc(O)c2)n1	-9%	.	?	-21%	?	?
Cn1nc(-c2ccccc2)c(CO)c1Oc1ccc(F)cc1	2%	-5%	11µM*	?	?	?
CSc1nc(-c2ccco2)nn1C(=O)c1ccco1	-1%	-8%[46.1 µM]	?	12%	1	-3%
Cn1c(NCCc2ccccc2)cc(=O)n(C)c1=O	0%	-7%	0%	9%	-14	-3%
SMILES	FEN1 inhibitor	TCR activator	PLK1 PBD block	WRN helicase inh	PI5P4Ka inh	VDR inhibitor
O=C(O)c1cccc(N2C(=O)C3CC=CCC3C2=O)c1 (centres undefined)	-1%	-2%[46.1 µM]	-6%	-3%	.	10%
C#CCN(Cc1ccc(OC)cc1)S(=O)(=O)C=C	-20%	.	.	.	.	.
CCC1=NN2C(=N)/C(=C/c3ccc(OS(=O)(=O)c4ccccc4)c(OC)c3)C(=O)N=C2S1	-15%	5%	19µM*	-26%	-26	-25%
COCCCNc1oc(-c2ccc(COc3ccccc3C)o2)nc1C#N	-13%	.	.	.	.	15%
COc1ccc(/C=C2/CCCC(CN(C)C)C2=O)cc1 (centres undefined)	12%	-3%	24µM*	?	2	?
C=CCN1CC[C@@H](O)C(=C)S1(=O)=O	16%	.	.	.	.	.
COc1ccc(NC(=O)CCN2C(=O)[C@@H]3[C@H](C2=O)[C@H]2C=C[C@@H]3C2)cc1	-2%	5%	27µM*	1%	-12	-24%
Cc1cc(N/N=C/c2cccc(Br)c2)nc2ccccc12	-4%	4%[46.1 µM]	0%	0%	1	0%
COc1ccc(NC(=O)c2cccc(N3C(=O)C4C5C=CC(C5)C4C3=O)c2)c(OC)c1 (centres undefined)	12%	7%	-5%	-2%[57.1 µM]	-4	-4%
CC(C)(C)c1cc(-c2n[nH]c(=S)n2-c2ccc(Cl)cc2)n[nH]1	13%	-13%	30µM*	-28%	-13	?
CC(C)(C)NC(=O)Cn1c(SCC(N)=O)nc2ccccc21	4%	.	15µM*	8%	-25	?
CCN(CC)c1ccc(/C=C/C2=C3C=CC=CC3NC=C2)cc1 (centres undefined)	16µM*	.	.	.	.	.
COc1ccc(/C=C/C(=O)Nc2nc(C)cc(C)n2)cc1OC	-3%	1%	30µM*	9%	-14	-19%
COc1ccc(-c2nc(C)c(CCNC(=O)c3c(F)cccc3F)s2)cc1	8%	.	.	.	.	9%
CN1C(=O)NC2(O)C(=O)c3ccccc3C12O (centres undefined)	-4%	-6%[46.1 µM]	2.7µM*	?	-51*	?
Cc1c(C(=O)OCc2ccccc2)[nH]c2c1C(=O)CC(c1ccco1)C2 (centres undefined)	?	5%	?	50µM*	-51*	-27%
CCOC(=O)c1c(NC(=O)/C=C\C(=O)O)sc(C)c1-c1ccccc1	-4%	-3%	21µM*	7%	?	-26%
COc1ccccc1NC(=O)CSc1ncc(CO)n1Cc1ccc(F)cc1	-13%	-3%	9.5µM*	-1%	-8	?
Cc1ncc([N+](=O)[O-])n1CCOC(=O)NC(NCc1cccnc1)C(Cl)(Cl)Cl (centres undefined)	-2%	3%[46.1 µM]	27µM*	0%	-15	?
O=S(=O)(NCc1cc(-c2ccccc2Cl)no1)c1ccc(Cl)cc1	-24%	.	3.8µM*	-12%	?	18µM*
C=CCn1c(=O)c2ccccc2n2c(SCC(=O)c3ccccc3)nnc12	5%	8%	24µM*	1%	-19	-29%
